# “And” between values parts separate entries of the source, which are not always exact repeats. Identical values can stand only once.
# Tested on: K562
# Assay: cell viability relative to vehicle control; higher = less cytotoxic
# Conditions: 10 µM; SRSF2 genotype: SRSF2 P95H/wt
# Summary of the method: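 Four leukaemia lines, as CRISPR-edited mutant clones and isogenic wild-type clones, were tested against Selleck bioactive, kinase and epigenetic probe libraries after removal of identity-inconsistent compounds. Cells were exposed to a single 10 µM dose for 48 h, and CellTiter-Glo luminescence was then read. Viability was calculated relative to the on-plate vehicle control.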
row,Compound,cell viability
1,C=C1[C@H](O)C[C@H]2[C@@H](/C=C(\C)C(=O)[C@@]3(O)C[C@H](C)[C@H](O)[C@@H]3[C@H]1O)C2(C)C,98.1% and 92%
2,COc1cccc(C=NCCN=Cc2cccc(OC)c2[O-])c1[O-].[Cl-].[Mn+3],100% and 97%
3,c1ccc(CNc2nc(NCc3ccccc3)c3ccccc3n2)cc1,17.4% and 10.9%
4,CCCC1O[C@@H]2C[C@H]3[C@@H]4CCC5=CC(=O)C=C[C@]5(C)[C@H]4[C@@H](O)C[C@]3(C)[C@]2(C(=O)CO)O1 (stereo not given in full) [Budesonide],85.5% and 95.1%
5,"Cc1[nH]c(/C=C2\C(=O)Nc3ccccc32)c(C)c1CCC(=O)O [Orantinib (TSU-68, SU6668)]",98.7% and 95.2%
6,CC(=O)Oc1cccc2ccccc12 [1-Naphthyl acetate],90.4% and 85.3%
7,CN1CCN(CCOc2cc(OC3CCOCC3)c3c(Nc4c(Cl)ccc5c4OCO5)ncnc3c2)CC1 [Saracatinib (AZD0530)],7.73% and 16.1%
8,CC[C@H]1OC(=O)[C@@](C)(F)C(=O)[C@H](C)[C@@H](O[C@@H]2O[C@H](C)C[C@H](N(C)C)[C@H]2O)[C@](C)(OC)C[C@@H](C)C(=O)[C@H](C)[C@H]2N(CCCCn3cc(-c4cccc(N)c4)nn3)C(=O)O[C@]12C [Solithromycin],91% and 93.4%
9,C[C@@H]1O[C@@H](O[C@H]2[C@H](Oc3cc(O)c(C(=O)CCc4ccc(O)cc4)c(O)c3)O[C@H](CO)[C@@H](O)[C@@H]2O)[C@H](O)[C@H](O)[C@H]1O [Naringin Dihydrochalcone (Naringin DC)],99.7% and 107%
10,O=C(Nc1c[nH]nc1-c1nc2ccc(CN3CCOCC3)cc2[nH]1)NC1CC1,26.9% and 28.6%
11,Nc1ccccc1NC(=O)c1ccc(CNc2nccc(-c3cccnc3)n2)cc1 [Mocetinostat (MGCD0103)],4.12% and 14.8%
12,COc1c2c(cc3oc(COC4OC(CO)C(O)C(O)C4O)cc(=O)c13)OC(C(C)(C)O)C2 (stereo not given) [Prim-o-glucosylcimifugin],83.8% and 84.2%
13,CN(CCOc1ccc(CC2SC(=O)NC2=O)cc1)c1ccccn1 (stereo not given) [Rosiglitazone (Avandia)],101% and 90.7%
14,CC(C)CC(=O)Nc1n[nH]c2c1CN(C(=O)C1CCN(C)CC1)C2(C)C,37.5% and 39.7%
15,CC1(C)[C@@H](O[C@H]2O[C@H](C(=O)O)[C@@H](O)[C@H](O)[C@H]2O[C@@H]2O[C@H](C(=O)O)[C@@H](O)[C@H](O)[C@H]2O)CC[C@]2(C)[C@H]3C(=O)C=C4[C@@H]5C[C@@](C)(C(=O)O)CC[C@]5(C)CC[C@@]4(C)[C@]3(C)CC[C@@H]12 [Ammonium Glycyrrhizinate (AMGZ)],101% and 111%
16,CCC(=O)Nc1cccc(Oc2nc(Nc3ccc(N4CCN(C)CC4)cc3OC)ncc2Cl)c1,90.9% and 97.3%
17,C[C@]12CC[C@@H]3c4ccc(O)cc4CC[C@H]3[C@@H]1C[C@@H](O)[C@@H]2O [Estriol],104% and 92.3%
18,COC(=O)N[C@H](C(=O)N1CCC[C@H]1c1ncc(-c2ccc(-c3ccc(-c4cnc([C@@H]5CCCN5C(=O)[C@@H](NC(=O)OC)C(C)C)[nH]4)cc3)cc2)[nH]1)C(C)C [Daclatasvir Digydrochloride],79.2% and 78.8%
19,O=C(/C=C\n1cnc(-c2cc(C(F)(F)F)cc(C(F)(F)F)c2)n1)NNc1cnccn1 [Selinexor (KPT-330)],8.08% and 19.9%
20,C[C@@H]1O[C@@H](OC[C@H]2O[C@@H](Oc3c(-c4ccc(OCCO)c(OCCO)c4)oc4cc(OCCO)cc(O)c4c3=O)[C@H](O)[C@@H](O)[C@@H]2O)[C@H](O)[C@H](O)[C@H]1O [Troxerutin],105% and 90.9%
21,O=C1c2c(O)cc(O)cc2OC(c2ccc(O)c(O)c2)C1O (stereo not given) [Taxifolin (Dihydroquercetin)],97.9% and 94.4%
22,COc1cc2oc(-c3ccc(O)cc3)cc(=O)c2c(O)c1[C@@H]1O[C@H](CO)[C@@H](O)[C@H](O)[C@H]1O[C@@H]1O[C@H](CO)[C@@H](O)[C@H](O)[C@H]1O [Spinosin],106%
23,O=C(CCNC(=O)c1ccc(OC(F)(F)F)cc1)N[C@@H]1CCCc2ccccc21,105% and 110%
24,O=C1Nc2ccc(I)cc2C1=Cc1cc(Br)c(O)c(Br)c1,96.6% and 89.4%
25,NC(=O)/C(=C/n1cnc(-c2cc(C(F)(F)F)cc(C(F)(F)F)c2)n1)c1cncnc1,3.74% and 12.7%
